Screening results from PubChem.
Rows were chosen to be rich in hits. Some 2.5% of all compounds tested hit in one or more screens of this group.
NFkB SMM: binds human NF-kappa-B p105 on microarray; calls only; AID 624139; P19838; 17,000 tested, 1.3% active; Small molecule microarray, anti-His fluorescence binding;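 active = spot fluorescence over background significantly raised, with a chance value under 7% in all four replicate spots of the compound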;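 note: probe protein is his-tagged human p50 processed subunit at 1 µg/ml; raw spot fluorescence signals with no normalization applied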
Target sequence (P19838 1-433 limits assumed): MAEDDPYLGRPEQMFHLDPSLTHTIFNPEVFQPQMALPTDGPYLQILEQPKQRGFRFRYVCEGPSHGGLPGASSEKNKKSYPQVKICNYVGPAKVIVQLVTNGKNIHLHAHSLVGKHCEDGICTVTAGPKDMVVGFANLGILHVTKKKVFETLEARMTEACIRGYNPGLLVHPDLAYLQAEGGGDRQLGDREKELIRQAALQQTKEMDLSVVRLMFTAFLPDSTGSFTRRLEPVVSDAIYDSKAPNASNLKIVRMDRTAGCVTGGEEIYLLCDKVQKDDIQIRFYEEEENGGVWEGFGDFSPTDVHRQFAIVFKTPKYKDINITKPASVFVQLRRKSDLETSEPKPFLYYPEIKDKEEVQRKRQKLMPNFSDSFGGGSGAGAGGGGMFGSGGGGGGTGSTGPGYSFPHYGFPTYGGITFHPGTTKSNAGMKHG
p53 mut binder: binds human mutant p53 on microarray; small molecule microarray binding, anti-GST fluorescence; calls only; 17,000 tested, 0.4% active; AID 624136;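 active = compounds whose four printed spots each glow above background more than chance allows, each with a p-value under 7%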
Myc binder: c-Myc (human) binding; AID 624141; small molecule microarray, His-c-Myc binding, anti-His fluorescence; calls only; 17,000 tested, 1.5% active;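 active = spot fluorescence over background with P-value below 7% in all four replicate spots, showing protein binding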;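 note: score is binary with 100 for all four spots passing and 0 otherwise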
STAT3 SMM: binds human STAT3 on microarray | 17,000 tested, 0.2% active | calls only | P40763 | Small molecule microarray, His-STAT3 binding, anti-His fluorescence;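 active = compounds whose four printed spots each show fluorescence over background unusually high for their array block, chance value under 7%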
Active calls of the source: *; i = inactive; + = active, no number.

SMILES	NFkB SMM	p53 mut binder	Myc binder	STAT3 SMM
COc1cc2nc(CCN3C(=O)c4ccccc4C3=O)oc(=O)c2cc1OC	i	i	i	i
CC1OC(=O)CC2C(C(=O)O)=CC3CC(C)(C)CC312 (configuration not stated)	i	i	i	i
C[C@@H]1CN([C@@H](C)CO)C(=O)c2cc(NS(C)(=O)=O)ccc2O[C@@H](C)CCCCO[C@@H]1CN(C)C(=O)CCC(F)(F)F	i	i	+	i
C[C@H](CO)N1C[C@H](C)[C@@H](CN(C)C)OCCCC[C@H](C)Oc2ccc(NC(=O)Nc3cccc4ccccc34)cc2C1=O	i	+	i	i
C=CCOC(=O)C1=C[C@H](c2coc3ccccc3c2=O)C[C@H](OCc2ccc(CO)cc2)O1	i	i	+	i
COc1cc(O)c2c(c1)O[C@H](c1ccc(O)c(O)c1)[C@@H](OC(C)=O)C2=O	i	i	i	i
C[C@H](CO)N1C[C@H](C)[C@H](CN(C)C(=O)Nc2ccc(C(F)(F)F)cc2)OCCCC[C@H](C)Oc2ccc(NC(=O)Nc3ccc(F)cc3)cc2C1=O	+	i	i	i
C[C@H](CO)N1C[C@H](C)[C@H](CN(C)Cc2ccccc2)OCCCC[C@H](C)Oc2ccc(NC(=O)CCCN(C)C)cc2C1=O	+	i	i	i
CC(O)CNc1nc2c(c(=O)n(Cc3ccccc3F)c(=O)n2C)n1C (configuration not stated)	i	i	i	i
COc1ccc(CCNC(=S)Nc2ccncc2)cc1OC	i	i	i	i
C[C@@H]1CN([C@H](C)CO)C(=O)c2cccc(NS(=O)(=O)c3ccccc3)c2O[C@@H]1CN(C)C(=O)Nc1cccc2ccccc12	i	i	i	i
C/C=C/C/C=C/CCC(=O)[C@H]1O[C@H]1C(N)=O	+	i	i	i
COc1ccc(NC(=O)Nc2ccc3c(c2)CC(=O)N([C@@H](C)CO)C[C@H](C)[C@@H](CN(C)Cc2ccc(Oc4ccccc4)cc2)O3)cc1	i	+	i	i
CCn1cc(CN(C)C(=S)Nc2cccc(C(C)=O)c2)c(C)n1	i	i	i	i
CCn1c(SCC(=O)Nc2c(C)cc(C)cc2C)nnc1-c1ccccc1C	i	i	i	i
C[C@@H]1CN([C@@H](C)CO)C(=O)c2cc(NC(=O)Nc3ccc(C(F)(F)F)cc3)ccc2O[C@@H](C)CCCCO[C@H]1CN(C)Cc1ccc(C(F)(F)F)cc1	+	i	i	i
O=C(O)CCN1C(=O)c2cccc3c([N+](=O)[O-])ccc(c23)C1=O	i	i	+	i
C[C@H]1CCCCO[C@H](CN(C)C(=O)CCC(F)(F)F)[C@@H](C)CN([C@@H](C)CO)C(=O)c2cc(NS(C)(=O)=O)ccc2O1	+	i	+	i
Cc1noc(C)c1S(=O)(=O)Nc1ccc2c(c1)CC(=O)N([C@@H](C)CO)C[C@H](C)[C@H](CN(C)Cc1ccc(-c3ccccc3)cc1)O2	i	i	i	i
C[C@H](CO)N1C[C@H](C)[C@H](CN(C)C(=O)Nc2ccc3c(c2)OCO3)OCCCC[C@H](C)Oc2ccc(NC(=O)c3ccccc3)cc2C1=O	i	i	i	i
COc1ccc(S(=O)(=O)N(C)C[C@@H]2Oc3ccc(NC(=O)Cc4ccccc4)cc3C(=O)N([C@H](C)CO)C[C@@H]2C)cc1	i	i	i	i
COC(=O)C(CC#Cc1ccc2c(c1)[C@]1(C(=O)N2)[C@H](C(=O)N2CCCCCCC2)[C@H]2C(=O)O[C@H](c3ccccc3)[C@H](c3ccccc3)N2[C@@H]1c1ccc(OCCO)cc1)C(=O)OC	i	+	i	i
COC(Cc1nc2ccccc2s1)C(=O)O (configuration not stated)	i	i	+	i
Cc1nnc(SCC(=O)Nc2cccc(I)c2)s1	i	i	i	i
C[C@@H]1CN([C@H](C)CO)C(=O)Cc2cc(N(C)C)ccc2O[C@H]1CN(C)S(=O)(=O)c1cccs1	i	i	i	i
SMILES	NFkB SMM	p53 mut binder	Myc binder	STAT3 SMM
C[C@@H]1CN([C@@H](C)CO)C(=O)Cc2cc(N(C)C)ccc2O[C@H]1CN(C)S(=O)(=O)c1cccs1	i	i	+	i
Cc1nn(CC(=O)Nc2sc3c(c2C#N)CCCC3)c(C)c1[N+](=O)[O-]	i	i	i	i
COc1cc2c(cc1OC)CN(C(=O)[C@H]1[C@@H]3C(=O)O[C@@H](c4ccccc4)[C@@H](c4ccccc4)N3[C@@H](c3ccccc3OCCO)[C@]13C(=O)Nc1ccc(C#CC4=CCCCC4)cc13)CC2	+	i	i	i
CC1OC(O[C@H]2CC[C@@]3(C)C(CC[C@]4(C)C3CC=C3C5CC(C)(C)CC[C@]5(C(=O)OC5OC(CO)C(OC6OC(CO)C(O)C(O)C6O)C(O)C5O)CC[C@]34C)C2(C)C)C(O)C(O)C1OC1OCC(O)(COC2OCC(O)C(OC3OCC(OC4OCC(O)(CO)C4O)C(O)C3O)C2O)C1O (some centres not stated)	i	i	i	i
CC1=C(C)CC(C(=O)Nc2cccc3ccccc23)C(C(=O)O)C1 (configuration not stated)	i	i	i	i
COc1cc(OC)c(OC)cc1CN1CCN(Cc2ccccn2)CC1	i	i	+	i
c1ccc(Cn2ccnc2SCc2nnc(-c3ccccc3)o2)cc1	i	+	+	i
CC#CCOC(=O)C1=CCCN(C)C1	+	i	+	+
Cc1c(C(N)=O)sc2ncn(CC(=O)Nc3cc(Cl)ccc3Cl)c(=O)c12	i	i	i	i
C[C@@H]1CCCCO[C@H](CN(C)C(=O)Nc2ccc(C(F)(F)F)cc2)[C@@H](C)CN([C@@H](C)CO)C(=O)c2cc(NC(=O)Cc3ccccc3)ccc2O1	+	+	i	i
CC1OC(OCC2(C)C=C3C4CCC5C6(C)CCC(O)C(C)(COC7OC(CO)C(O)C(O)C7O)C6CCC5(C)C4(C)CCC3(C(=O)O)CC2)C(O)C(O)C1O (configuration not stated)	i	i	i	i
COC(=O)c1cc(Br)ccc1NC(=O)COc1ccc(C(C)(C)C)cc1	i	i	+	i
